Assay results published in PubChem BioAssay AID1159580 (chemical genetic matrix, 2015).
“And” between values parts separate entries of the source, which are not always exact repeats. Equal values may be shown once. Screen size: about 5,500 compounds; about 2,000 (36%) were called active. About 18% were inconclusive and are not listed. No stated cut-off is given here; in the data, active means normalized growth mostly below about 0.91 (no sharp cut-off); inconclusive means no clear call, values can overlap the other calls; inactive means mostly above about 0.92. Some of the results follow.

Experiment: chemical genetic growth profiling, strain panel (AID 1159580);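 further: tested at 20 µM; growth read once vehicle control cultures reached saturation at 30 °C; 1 = growth at the plate median or of vehicle wells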
Details: growth OD

Measured: normalized growth

Cn1c(=O)c2[nH]c(C3CCCC3)nc2n(C)c1=O
inactive: S. cerevisiae deletion strains, locus YJR075W, strain HOC1, stronger effect = lower value 1.01 and 1.04 | S. cerevisiae deletion strains, locus YKL009W, strain mrt4, stronger effect = lower value 1 | S. cerevisiae deletion strains, locus YKL068W, stronger effect = lower value 1.02 | S. cerevisiae deletion strains, locus YKL085W, strain MDH1 (second series), stronger effect = lower value 1.05 | S. cerevisiae deletion strains, locus YKL085W, strain MDH1, stronger effect = lower value 1.05 | S. cerevisiae deletion strains, locus YKL160W, strain elf1, stronger effect = lower value 0.983 | S. cerevisiae deletion strains, locus YKL190W, strain CNB1, stronger effect = lower value 1.02 | S. cerevisiae deletion strains, locus YKR001C, strain vps1, stronger effect = lower value 1 | S. cerevisiae deletion strains, locus YKR026C, strain gcn3, stronger effect = lower value 1 | S. cerevisiae deletion strains, locus YKR091W, strain srl3, stronger effect = lower value 0.991 | S. cerevisiae deletion strains, locus YLL001W, strain dnm1, stronger effect = lower value 0.97 | S. cerevisiae deletion strains, locus YLL026W, stronger effect = lower value 0.989 | S. cerevisiae deletion strains, locus YLL041C, strain sdh2, stronger effect = lower value 0.988 | S. cerevisiae deletion strains, locus YLR027C, strain aat2, stronger effect = lower value 0.995 | S. cerevisiae deletion strains, locus YLR039C, strain RIC1, stronger effect = lower value 0.966 | S. cerevisiae deletion strains, locus YLR058C, strain SHM2, stronger effect = lower value 1.01 | S. cerevisiae deletion strains, locus YLR102C, strain apc9, stronger effect = lower value 0.999 | S. cerevisiae deletion strains, locus YLR113W, strain HOG1, stronger effect = lower value 1 | S. cerevisiae deletion strains, locus YLR221C, strain rsa3, stronger effect = lower value 0.988 | S. cerevisiae deletion strains, locus YLR258W, strain gsy2, stronger effect = lower value 0.972 | S. cerevisiae deletion strains, locus YLR262C, strain YPT6 (second series), stronger effect = lower value 0.997 | S. cerevisiae deletion strains, locus YLR262C, strain YPT6, stronger effect = lower value 1.04 | S. cerevisiae deletion strains, locus YLR268W, strain sec22, stronger effect = lower value 0.988 | S. cerevisiae deletion strains, locus YLR320W, strain mms22, stronger effect = lower value 0.989 | S. cerevisiae deletion strains, locus YLR330W, strain CHS5, stronger effect = lower value 1.01 | S. cerevisiae deletion strains, locus YLR342W, strain FKS1 (second series), stronger effect = lower value 1 | S. cerevisiae deletion strains, locus YLR342W, strain FKS1, stronger effect = lower value 0.986 | S. cerevisiae deletion strains, locus YLR357W, strain rsc2, stronger effect = lower value 0.954 | S. cerevisiae deletion strains, locus YLR370C, strain arc18, stronger effect = lower value 0.997 | S. cerevisiae deletion strains, locus YLR371W, strain rom2, stronger effect = lower value 0.997 | S. cerevisiae deletion strains, locus YLR384C, strain iki3, stronger effect = lower value 0.986 | S. cerevisiae deletion strains, locus YLR418C, strain cdc73, stronger effect = lower value 0.989 | S. cerevisiae deletion strains, locus YML016C, strain PPZ1, stronger effect = lower value 1.02 | S. cerevisiae deletion strains, locus YML032C, strain rad52, stronger effect = lower value 0.99 | S. cerevisiae deletion strains, locus YML120C, strain ndi1, stronger effect = lower value 0.992 | S. cerevisiae deletion strains, locus YML124C, strain tub3, stronger effect = lower value 0.998 | S. cerevisiae deletion strains, locus YMR058W, strain fet3, stronger effect = lower value 1 | S. cerevisiae deletion strains, locus YMR078C, strain ctf18, stronger effect = lower value 0.996 | S. cerevisiae deletion strains, locus YMR125W, strain sto1, stronger effect = lower value 0.979 | S. cerevisiae deletion strains, locus YMR129W, stronger effect = lower value 0.999 | S. cerevisiae deletion strains, locus YMR205C, strain PFK2, stronger effect = lower value 0.988 | S. cerevisiae deletion strains, locus YMR223W, strain ubp8, stronger effect = lower value 0.989 | S. cerevisiae deletion strains, locus YMR231W, strain pep5, stronger effect = lower value 0.988 | S. cerevisiae deletion strains, locus YMR263W, strain SAP30, stronger effect = lower value 1.02 and 0.995 | S. cerevisiae deletion strains, locus YMR307W, strain GAS1, stronger effect = lower value 1.05 and 1.01 | S. cerevisiae deletion strains, locus YNL067W, strain RPL9B, stronger effect = lower value 1.02 | S. cerevisiae deletion strains, locus YNL071W, strain lat1, stronger effect = lower value 0.997 | S. cerevisiae deletion strains, locus YNL128W, strain TEP1, stronger effect = lower value 1.01 and 0.993 | S. cerevisiae deletion strains, locus YNL153C, strain GIM3, stronger effect = lower value 1.01 and 0.975 | S. cerevisiae deletion strains, locus YNL175C, strain NOP13, stronger effect = lower value 0.977 | S. cerevisiae deletion strains, locus YNL183C, strain NPR1, stronger effect = lower value 0.942 | S. cerevisiae deletion strains, locus YNL197C, strain WHI3, stronger effect = lower value 0.935 | S. cerevisiae deletion strains, locus YNL209W, strain ssb2, stronger effect = lower value 0.996 | S. cerevisiae deletion strains, locus YNL224C, strain SQS1, stronger effect = lower value 0.989 | S. cerevisiae deletion strains, locus YNL233W, strain BNI4, stronger effect = lower value 1.01 | S. cerevisiae deletion strains, locus YNL248C, strain rpa49, stronger effect = lower value 0.968 | S. cerevisiae deletion strains, locus YNL250W, strain rad50, stronger effect = lower value 1 | S. cerevisiae deletion strains, locus YNL271C, strain bni1, stronger effect = lower value 0.989 | S. cerevisiae deletion strains, locus YNL298W, strain CLA4, stronger effect = lower value 0.998 | S. cerevisiae deletion strains, locus YNL307C, strain MCK1, stronger effect = lower value 0.996 | S. cerevisiae deletion strains, locus YNL322C, strain KRE1 (second series), stronger effect = lower value 0.985 | S. cerevisiae deletion strains, locus YNL322C, strain KRE1, stronger effect = lower value 1.01 | S. cerevisiae deletion strains, locus YNR049C, strain mso1, stronger effect = lower value 0.994 | S. cerevisiae deletion strains, locus YNR052C, strain pop2, stronger effect = lower value 1 | S. cerevisiae deletion strains, locus YOL006C, strain TOP1, stronger effect = lower value 1.05 | S. cerevisiae deletion strains, locus YOL012C, strain htz1 0.701 | S. cerevisiae deletion strains, locus YOL147C, strain pex11, stronger effect = lower value 0.986 | S. cerevisiae deletion strains, locus YOR001W, strain rrp6, stronger effect = lower value 0.989 | S. cerevisiae deletion strains, locus YOR061W, strain CKA2, stronger effect = lower value 1.01 | S. cerevisiae deletion strains, locus YOR069W, strain VPS5, stronger effect = lower value 1.01 | S. cerevisiae deletion strains, locus YOR070C, strain gyp1, stronger effect = lower value 0.998 | S. cerevisiae deletion strains, locus YOR080W, strain dia2, stronger effect = lower value 0.985 | S. cerevisiae deletion strains, locus YOR083W, strain WHI5 (second series), stronger effect = lower value 0.977 | S. cerevisiae deletion strains, locus YOR083W, strain WHI5, stronger effect = lower value 0.99 | S. cerevisiae deletion strains, locus YOR106W, strain vam3, stronger effect = lower value 0.991 | S. cerevisiae deletion strains, locus YOR136W, strain idh2, stronger effect = lower value 0.988 | S. cerevisiae deletion strains, locus YOR144C, strain elg1, stronger effect = lower value 0.998 | S. cerevisiae deletion strains, locus YOR184W, strain ser1, stronger effect = lower value 0.981 | S. cerevisiae deletion strains, locus YOR231W, strain MKK1, stronger effect = lower value 0.981 | S. cerevisiae deletion strains, locus YOR265W, strain rbl2, stronger effect = lower value 1 | S. cerevisiae deletion strains, locus YOR270C, strain vph1, stronger effect = lower value 1.02 | S. cerevisiae deletion strains, locus YOR290C, strain snf2, stronger effect = lower value 0.925 | S. cerevisiae deletion strains, locus YOR316C, strain cot1, stronger effect = lower value 0.999 | S. cerevisiae deletion strains, locus YPL051W, strain arl3, stronger effect = lower value 0.992 | S. cerevisiae deletion strains, locus YPL055C, strain LGE1, stronger effect = lower value 1.02 | S. cerevisiae deletion strains, locus YPL078C, strain atp4, stronger effect = lower value 0.997 | S. cerevisiae deletion strains, locus YPL106C, strain sse1, stronger effect = lower value 0.985 | S. cerevisiae deletion strains, locus YPL240C, strain hsp82, stronger effect = lower value 0.983 | S. cerevisiae deletion strains, locus YPL241C, strain CIN2, stronger effect = lower value 1.04 and 1.01 | S. cerevisiae deletion strains, locus YPL256C, strain CLN2, stronger effect = lower value 0.953 | S. cerevisiae deletion strains, locus YPR119W, strain clb2, stronger effect = lower value 0.997 | S. cerevisiae deletion strains, locus YPR141C, strain kar3, stronger effect = lower value 0.997 | S. cerevisiae deletion strains, locus YPR163C, strain tif3, stronger effect = lower value 0.998 | S. cerevisiae deletion strains, locus YPR167C, strain met16, stronger effect = lower value 0.997 | S. cerevisiae deletion strains, strain wtn01, stronger effect = lower value 1.01 | S. cerevisiae strains, strain wild type, stronger effect = lower value 1.01
